This is a sample that favours compounds with a hit; in the whole collection about 6.9% have one here.
JMJD2A Tudor inh: JMJD2A Tudor domain (human) inhibition | AID 504339 | 390,000 compounds, 4.4% hits | Potency, µM (highest dose often 114 µM), without a hit: top-dose activity change, negative = inhibition, hits mostly inhibitors | O75164 | AlphaScreen JMJD2A-Tudor / H3K4me3 peptide binding; further: on the % scale 0 is the no-effect control and ±100 the full control effect; nearly all actives have a fitted effect of over 50% in size
Target sequence (O75164 whole entry, looked up, the tested form may be a part): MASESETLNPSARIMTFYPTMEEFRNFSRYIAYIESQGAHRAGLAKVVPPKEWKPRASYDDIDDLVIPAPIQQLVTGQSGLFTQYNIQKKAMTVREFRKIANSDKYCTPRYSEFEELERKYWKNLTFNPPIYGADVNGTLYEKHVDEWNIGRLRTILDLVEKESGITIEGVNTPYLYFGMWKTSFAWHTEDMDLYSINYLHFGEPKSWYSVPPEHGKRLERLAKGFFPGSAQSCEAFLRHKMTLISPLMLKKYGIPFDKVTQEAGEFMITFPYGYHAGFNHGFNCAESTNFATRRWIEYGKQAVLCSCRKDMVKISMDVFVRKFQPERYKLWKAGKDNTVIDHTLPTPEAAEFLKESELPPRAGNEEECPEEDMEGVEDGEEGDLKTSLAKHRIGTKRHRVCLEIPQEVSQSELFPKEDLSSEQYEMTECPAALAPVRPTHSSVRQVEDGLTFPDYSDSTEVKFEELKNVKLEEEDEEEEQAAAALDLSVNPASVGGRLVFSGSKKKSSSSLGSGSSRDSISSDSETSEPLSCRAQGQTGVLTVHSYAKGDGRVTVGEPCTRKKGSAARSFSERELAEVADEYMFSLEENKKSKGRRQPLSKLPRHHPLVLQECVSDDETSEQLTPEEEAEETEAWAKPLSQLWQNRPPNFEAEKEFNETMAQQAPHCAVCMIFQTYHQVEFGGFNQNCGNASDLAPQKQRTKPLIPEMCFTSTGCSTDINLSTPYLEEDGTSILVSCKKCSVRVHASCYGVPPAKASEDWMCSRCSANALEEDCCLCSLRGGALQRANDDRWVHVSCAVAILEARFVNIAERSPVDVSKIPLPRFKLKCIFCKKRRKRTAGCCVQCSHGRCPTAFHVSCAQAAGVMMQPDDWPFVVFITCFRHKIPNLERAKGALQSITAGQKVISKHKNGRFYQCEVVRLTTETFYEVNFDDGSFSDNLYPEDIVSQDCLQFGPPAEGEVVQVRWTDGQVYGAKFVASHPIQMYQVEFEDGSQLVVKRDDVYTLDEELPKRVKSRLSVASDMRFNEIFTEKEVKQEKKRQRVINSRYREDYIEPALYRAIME
PLK1 PBD inh: inhibitors of human PLK1 polo-box domain binding. Plk1 PBD binding of FITC phosphopeptide, fluorescence polarization. Potency, µM, for the others: max response, negative = inhibition, usual class: inhibitors. 360,000 compounds, 2.8% hits; further: series mostly up to about 57 µM; on the % scale 0 is the no-effect control and ±100 the full control effect; nearly all actives have a fitted effect of over 65% in size
HP1b binding inh: HP1-beta chromodomain-methylated histone interaction inhibition | P83916 | AlphaScreen HP1-beta / biotin-H3K9me3 peptide binding | Potency, µM (series often up to 114 µM), without a hit: top-dose activity change, negative = inhibition, actives largely listed as inhibitors | 390,000 compounds, 0.56% hits | AID 540317; further: nearly all actives have a fitted effect of over 70% in size
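Compound inhibition of the preformed complex between 50 nM HP1-beta and 50 nM biotinylated H3K9me3 peptide was read by AlphaScreen. Buffer was PBS pH 7.4 with 0.01% Tween-20. Incubations ran 30 min at room temperature, with 10 ug/mL donor/acceptor beads.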
BAZ2B block: blocks human BAZ2B; AlphaScreen BAZ2B-H3K14Ac peptide displacement; Potency, µM (highest dose often 114 µM), without a hit: at the top dose activity change, negative = inhibition, hits mostly inhibitors; 360,000 compounds, 4.4% hits; further: on the % scale 0 is the no-effect control and ±100 the full control effect; nearly all actives have a fitted effect of over 60% in size
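Multi-concentration screen (max 110 uM) measuring displacement of acetylated histone H3 peptide from BAZ2B by AlphaScreen, using 50 nM protein, 50 nM peptide and 10 ug/mL streptavidin donor plus Ni-chelate acceptor beads.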
L3MBTL1 inh: L3MBTL1 (human) inhibition; Q9Y468; AlphaScreen L3MBTL1–H3K9me1 peptide binding; Potency, µM (series often up to 57.1 µM), without a hit: at the top dose activity, negative = inhibition, hits mostly inhibitors; 230,000 compounds, 0.66% hits; further: on the % scale 0 is the no-effect control and ±100 the full control effect; nearly all actives have a fitted effect of over 60% in size
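L3MBTL1 (50 nM) pre-complexed 30 min with biotinylated H3(1-15)K9me1 peptide (75 nM), then compounds added for 30 min at room temperature; AlphaScreen streptavidin donor/nickel chelate acceptor beads (10 ug/mL final) read after 30 min dark incubation.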
VDR inhibitor: inhibitors of human vitamin D receptor; 400,000 compounds, 0.93% hits; VDR-SRC2-3 peptide fluorescence polarization, 2 h; P11473; Potency, µM, for the others: max response, negative = inhibition, actives largely listed as inhibitors; further: on the % scale 0 is the no-effect control and ±100 the full control effect
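FP read-out; VDR + SRC2-3 coactivator peptide; 23 nl compound by pintool; 2 h RT incubation; reagents held at 4 deg C, protected from light.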
An asterisk follows results filed as active; u = inconclusive; x = no result given; [ ] = dose if it differs, or a comment. The call rests on the fitted dose curve; in most records, active means well fitted curve in the direction sought with a large enough effect; inconclusive means small, poorly fitted or top-dose-only effect, or another doubt; inactive means no such curve, though single readings can be large; an effect the other way counts as inactive or inconclusive. Potency means the concentration at half of the fitted maximal effect.

SMILES | JMJD2A Tudor inh | PLK1 PBD inh | HP1b binding inh | BAZ2B block | L3MBTL1 inh | VDR inhibitor
CC1=NN(c2nc(-c3ccc(C)cc3)cs2)C(=O)C1N=Nc1cccc(O)c1 (stereo not drawn) | 14µM* | 4.7µM* | u | u | u | 79µM*
S=c1[nH]nc(-c2cccs2)n1/N=C/c1c(Cl)cccc1Cl | u | 6.7µM* | -24% | -34% | -5% | u
CCCCNCCOCCOc1ccc(Cl)cc1Br | 4.5µM* | -8% | -14% | 79µM* | 6% | 11%
Cc1ccc(S(=O)(=O)Nc2ccc3ccccc3c2[N+](=O)[O-])cc1 | -30% | 30µM* | -11%[57 µM] | x | x | -16%
Cc1ccccc1CS(=O)(=O)c1ncc(Cl)c(C(=O)Nc2ccc(F)cc2)n1 | 5% | 19µM* | 33% | -14% | x | -23%
COc1cccc(-c2nn(C)c3sc(C(=O)NCc4ccc(OC)cc4OC)cc23)c1 | -26% | x | 9% | x | x | -19%
COC(=O)C1=C(C)N(Cc2ccc(OC)cc2)C(=O)/C1=C\c1ccco1 | 40µM* | 0% | u | 13µM* | -29% | -11%
CCCCC | x | x | x | x | x | -2%
Cc1ccc(NC(=O)C2CCN(S(=O)(=O)c3c(C)noc3C)CC2)cc1 | -13% | x | 36% | 4% | x | -18%
Cc1ccc(OC(=O)COc2ccccc2)c(-n2nc3ccccc3n2)c1 | 55% | -5% | 114% | 56µM* | x | -2%
Cc1cccc(-n2c3nc(=O)[nH]c(=O)c-3cc3cc([N+](=O)[O-])ccc32)c1 | -29% | 11µM* | 5% | 1% | 4% | -29%
O=C(CN1CCCCC1)N/N=C/c1ccc(Cl)cc1Cl | -17% | -10% | 16% | 12% | 5% | 0%
O=C(NCCc1ccccc1F)C1CCCN(c2nc3ccccc3s2)C1 (stereo not drawn) | 1% | 1% | 58% | -16% | x | 4%
COc1cccc(C(=O)NN2CCOCC2)c1 | -4% | -16% | 24% | x | x | -3%
CC(C)(C)NC(=O)[C@@H]1CN(Cc2cccnc2)CCN1C[C@@H](O)C[C@@H](Cc1ccccc1)C(=O)N[C@H]1c2ccccc2C[C@H]1O | 89µM* | -11% | 8% | x | x | -4%
COc1ccc(CC(=O)N/N=C(\C)c2cccnc2)cc1 | -2% | 1% | 52% | -8% | x | 3%
CN(CC1CCOCC1)C(=O)CC1C(=O)NCCN1Cc1ccc(F)c(F)c1 (stereo not drawn) | -5% | -3% | 51% | 1% | x | 0%
Cc1cc2c(s1)c1cnn(Cc3cccc(Br)c3)c(=O)c1n2C | -33% | x | x | x | x | x
COc1ccc(-c2oc3ncn4nc(-c5ccccc5Br)nc4c3c2-c2ccc(OC)cc2)cc1 | -11% | x | 11% | 3% | x | 8%
Oc1cccc2c(NC(=S)Nc3ccc(OC(F)F)cc3)cccc12 | u | 0% | u | 45µM* | -14% | -6%
CCOC(=O)N1CCC(N(CCN(C)C)C(=S)Nc2ccc(Oc3ccccc3)cc2)CC1 | u | u | 15% | u | -17% | -5%
O=C(O)CSc1c2c(nc3cc(C(=O)N4CCOCC4)ccc13)CCCC2 | 40µM* | -17% | 15% | 71µM* | -1% | -7%
CCOc1ccc(CNC(=O)c2ccc3c(c2)nc2n3CCCCC2)cc1 | -18% | x | 18%[57 µM] | 4% | x | -2%
COc1ccc(-c2nc3ccccc3[nH]2)cc1 | -4% | 0% | 29% | 9% | x | 7%
CC(=O)c1cnc(-c2ccccn2)s1 | -10% | 21µM* | -18% | -11% | 17% | -29%
SMILES | JMJD2A Tudor inh | PLK1 PBD inh | HP1b binding inh | BAZ2B block | L3MBTL1 inh | VDR inhibitor
CC(NC(=O)CCCC1=NS(=O)(=O)c2ccccc2N1)c1ccccc1 (stereo not drawn) | -11% | x | 28% | 2% | x | 16%
Cc1ccc2nc(NCc3ccco3)c(C=NCc3ccco3)c(=O)n2c1 | 1% | -1% | 31% | 50µM* | u | -1%
C/C(=N\Nc1ccccc1[N+](=O)[O-])c1ccc(N2CCOCC2)cc1 | u | 1% | 10µM* | 1µM* | -24% | 6%
O=C(CSc1nc(-c2ccc(F)cc2)nc2c1Cc1ccccc1O2)Nc1cccc(C(=O)O)c1 | 10µM* | 11µM* | u | 7.9µM* | u | 4%
O=C(CCc1ccccc1)Nc1ncnc2c1C(c1ccccc1)c1c(ccc3ccccc13)O2 (stereo not drawn) | -35% | x | x | x | x | x
CC(Sc1nc(-c2ccccc2)cc(C(F)(F)F)n1)C(=O)Nc1sc2c(c1C#N)CCC2 (stereo not drawn) | -23% | 24µM* | -22% | -18%[57.1 µM] | -7% | 3%
CCOc1ccc(S(=O)(=O)N2CCN(C(=O)c3sccc3C)CC2)cc1 | -10% | -3% | 30% | 10% | x | 6%
O=C(Nc1ccc(F)c(Cl)c1)Nc1cnccn1 | -21% | -12% | 3% | -24% | 6% | 6%
CCC(=O)Nc1cccc(C(=O)/C=C/c2ccccc2)c1 | -24% | -21% | 0% | -6% | -4% | 50µM*
Brc1ccc2nc(-c3c[nH]c4ccccc34)cn2c1 | u | -5% | u | 45µM* | -11% | 10%
Cc1cc(C(=O)CCl)c(C)n1CCc1ccc(Cl)cc1 | -15% | u | 18% | u | 1%[11.4 µM] | 18µM*
NC1(C(=O)O)CSSC1 | 89µM* | -8% | u | x | x | -18%
CCOC(=O)Cc1nn[nH]n1 | 3% | 10% | 28% | -19% | 18% | 9%
CCOC(=O)C1=C(C)Nc2nc(=S)[nH]n2C1c1ccc(Cl)cc1 (stereo not drawn) | 16µM* | 24µM* | u | -29% | -10% | 79µM*
CCC(c1nnnn1Cc1ccc2c(c1)OCO2)N1CCN(c2ccc(F)cc2)CC1 (stereo not drawn) | u | -10% | -10% | u | -11% | 6%
Fc1cccc(Cc2noc(CN3CCC(c4ccncc4)CC3)n2)c1 | -22% | -4% | 19% | 4% | 6% | -11%
COc1ccc2c(CCNC(=O)Nc3ccccc3)c[nH]c2c1 | -31% | -6% | -4% | -35% | -13% | 1%
COc1cc(C2CC(=O)NC3=C2C(=O)CC(C)(C)C3)ccc1O (stereo not drawn) | 3% | -7% | 13% | 3% | 6% | -6%
CC(C)(C)NS(=O)(=O)c1ccc2[nH]c3c(c2c1)CCCCC3 | u | -10% | u | 45µM* | x | -14%
O=C(CC1NCCc2ccccc21)Nc1ccccc1 (stereo not drawn) | -16% | -8% | 22% | -2% | -4% | -3%
CCOc1ccc(N(CC(=O)N2CCC(Cc3ccccc3)CC2)S(C)(=O)=O)cc1 | -10% | 1% | 9% | 14% | 40% | 8%
CCc1ccccc1NC(=O)CN(c1cccc(OC)c1)S(C)(=O)=O | -24%[57.1 µM] | 30µM* | -19% | -2% | 6% | 30%

High-throughput results from PubChem.
